The target in the first assay is KCNRG. Kind of assay: pooled miR-30 sensor sort-seq; sequence = guide strand. As to conditions: shRNA.
Take TATGATGATAGTCTCTGGTTTT: the sensor-assay potency score (higher = more potent) was -0.744.

Consider TTGTCTTCAGAAGATACTGTTC, for which the sensor-assay potency score (higher = more potent) was -0.478.

As for TCTGGTATGATGATAGTCTCTG, the sensor-assay potency score (higher = more potent) turned out to be 0.569.

For TTCTAGTGCTGACCAAATGAAA, the sensor-assay potency score (higher = more potent) is -1.49.

TTTTGGTGTTTCATTCGTGATG: the sensor-assay potency score (higher = more potent) was -1.02.

For the sequence TATAGCATTCAGTTTTGTCTTC, the sensor-assay potency score (higher = more potent) is 0.0468.

TTTTGTCTTCAGAAGATACTGT displayed a sensor-assay potency score (higher = more potent) of 0.229.

In the case of TTTGTCTTCAGAAGATACTGTT, the sensor-assay potency score (higher = more potent) is -0.101.

On to TACTGTTCTAGTGCTGACCAAA, for which the sensor-assay potency score (higher = more potent) was -1.23.

Take TAGAAACATACCTGACTCCAGT: the sensor-assay potency score (higher = more potent) is -0.214.

The target of another assay is KCNS2. The description is as above. Conditions: shRNA.
With TACTCCTTACACCATAACCATA, the sensor-assay potency score (higher = more potent) is -1.82.

For the sequence TGCTCCACGATTTCGAACCTAG, the sensor-assay potency score (higher = more potent) is -0.681.

On to TCGAAGTAGAACTCCCGCTGGA, for which the sensor-assay potency score (higher = more potent) was -0.212.

As to TAGAAATGCAGCACGTAGGGGA, the sensor-assay potency score (higher = more potent) came to 0.48.

With TAGTCCCTTAAATTGACCGAAG, the sensor-assay potency score (higher = more potent) was -1.33.

In the case of TTTATGGGCATAATAGTCCCTT, the sensor-assay potency score (higher = more potent) is -0.514.

As to TTAAACTGAGTTCACTTGGTGA, the sensor-assay potency score (higher = more potent) was -0.682.

As to TTTAAACTGAGTTCACTTGGTG, the sensor-assay potency score (higher = more potent) was 0.664.

For TTCTTTGTAGCTGTATTTCAAA, the sensor-assay potency score (higher = more potent) is -1.

As to TAGGGCATTCTTGAAGAACTTG, the sensor-assay potency score (higher = more potent) was -0.408.

Turning to TAGAATAGCGTACACGATGGAC, the sensor-assay potency score (higher = more potent) was -0.475.

Consider TTACACCATAACCATAAGGTGC, for which the sensor-assay potency score (higher = more potent) is -1.42.

In a further assay the target is KCTD3. The description is as above. As to conditions: shRNA.
On to TTTGAGTAGCTCTTCTTCGGTT, for which the sensor-assay potency score (higher = more potent) is -0.151.

As to TTGAGTAGCTCTTCTTCGGTTG, the sensor-assay potency score (higher = more potent) is -0.328.

For TTGTAGTACAGTCAACAGCCTG, the sensor-assay potency score (higher = more potent) is -1.16.

Take TTATCTTTCATTCGCAAGGGGA: the sensor-assay potency score (higher = more potent) was -0.381.

AGGAACAACATCTTGAACCTGC: the sensor-assay potency score (higher = more potent) is -0.641.

In the case of TATCAATAAATATAGCACCAGT, the sensor-assay potency score (higher = more potent) is -0.952.

In turn, TTTAAATTTACAATTACCCTAT registered a sensor-assay potency score (higher = more potent) of 0.0082.

As for TGATTCTGTAACACACAGCAAA, the sensor-assay potency score (higher = more potent) was -1.06.

With TGTAGTACAGTCAACAGCCTGG, the sensor-assay potency score (higher = more potent) was found to be 0.267.

As for TTGCATTTAAAGCTACTCGTTC, the sensor-assay potency score (higher = more potent) is -0.407.

Take TAGTTATAGGAACAACATCTTG: the sensor-assay potency score (higher = more potent) is -1.48.

Another assay concerns the target KDELR1. The assay is described as above. Conditions: shRNA.
As to TAAATCAACCAGACCGTGGTGA, the sensor-assay potency score (higher = more potent) came to 0.82.

TAGACCACCTTCATACACGTGT yielded a sensor-assay potency score (higher = more potent) of 0.283.

Take TTTGGTGATATAGAGGTAGAAG: the sensor-assay potency score (higher = more potent) is -0.962.

For the sequence ATCGTAAGTAGCTTTGAACTTG, the sensor-assay potency score (higher = more potent) was -0.446.

As to TAAGTAGCTTTGAACTTGCTAT, the sensor-assay potency score (higher = more potent) is -0.0372.

For the sequence TTGAGCAGTAGCAAGATGATGG, the sensor-assay potency score (higher = more potent) is -0.401.

As to TTGAAGAGATAGAGCGTGCGGT, the sensor-assay potency score (higher = more potent) is -0.25.
Note: reference of the scale not given here.
